Test results as given in PubChem BioAssay AID1159580 (chemical genetic matrix, 2015).
Several values for one entry are separate records, joined by “and”; a condition that tells them apart may be missing. Identical values can stand only once. Out of some 5,500 compounds screened, about 2,000 (36%) were called active. Not shown: some 18% with an inconclusive outcome. Cut-off read from the data, not from the text of the source: active = normalized growth mostly below about 0.91 (no sharp cut-off); inconclusive = no clear call, values can overlap the other calls; inactive = mostly above about 0.92. The list shows a part of the results.

Assay: chemical genetic growth profiling, strain panel (AID 1159580);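 note: tested at 20 µM; growth read once vehicle control cultures reached saturation at 30 °C; 1 = growth at the plate median or of vehicle wells; lower values mean less growth of the strain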
Settings: S. cerevisiae deletion strains, growth OD

Measured: normalized growth

C=C1[C@H]2CC[C@@]3(C)[C@H](c4ccoc4)OC(=O)C[C@]13O[C@H]1C[C@H](O)C(C)(C)[C@H](CC(=O)OC)[C@]12C
inactive: locus YAL021C, strain ccr4, active compounds read low 0.998 | locus YAL026C, strain drs2, active compounds read low 1.05 | locus YAL030W, strain snc1, active compounds read low 1.02 | locus YBL061C, strain skt5, active compounds read low 1.02 | locus YBR009C, strain hhf1, active compounds read low 1.01 | locus YBR021W, strain FUR4, active compounds read low 0.985 | locus YBR023C, strain chs3, active compounds read low 1.01 | locus YBR171W, strain sec66, active compounds read low 1.02 | locus YBR229C, strain ROT2, active compounds read low 0.999 | locus YBR231C, strain swc5, active compounds read low 1.04 | locus YBR279W, strain paf1, active compounds read low 1.02 | locus YCL011C, strain gbp2, active compounds read low 1.01 | locus YCL016C, strain dcc1, active compounds read low 1 | locus YCL029C, strain bik1, active compounds read low 1.01 | locus YCL061C, strain MRC1, active compounds read low 1.03 | locus YCL069W, strain vba3, active compounds read low 1.02 | locus YCR088W, strain abp1, active compounds read low 1.02 | locus YDL005C, strain med2, active compounds read low 1.02 | locus YDL035C, strain GPR1, active compounds read low 1 | locus YDL040C, strain nat1, active compounds read low 1.02 | locus YDL074C, strain BRE1, active compounds read low 0.99 | locus YDL101C, strain DUN1, active compounds read low 1 | locus YDL134C, strain PPH21, active compounds read low 1 | locus YDL185W, strain tfp1, active compounds read low 1.03 | locus YDL192W, strain arf1, active compounds read low 1.02 | locus YDR001C, strain nth1, active compounds read low 1.02 | locus YDR069C, strain doa4, active compounds read low 1.03 | locus YDR101C, strain arx1, active compounds read low 1.01 | locus YDR137W, strain rgp1, active compounds read low 0.975 | locus YDR159W, strain sac3, active compounds read low 1.04 | locus YDR162C, strain NBP2, active compounds read low 1.01 | locus YDR195W, strain ref2 1.03 | locus YDR297W, strain sur2, active compounds read low 1.03 | locus YDR318W, strain mcm21, active compounds read low 1.02 | locus YDR334W, strain swr1, active compounds read low 1.02 | locus YDR335W, strain msn5, active compounds read low 1.02 | locus YDR388W, active compounds read low 1.02 | locus YDR392W, strain spt3, active compounds read low 0.927 | locus YDR502C, strain sam2, active compounds read low 1.02 | locus YEL003W, strain gim4, active compounds read low 1.03 | locus YEL037C, strain rad23, active compounds read low 1.01 | locus YEL061C, strain CIN8 (second series), active compounds read low 1.02 | locus YEL061C, strain CIN8, active compounds read low 0.998 | locus YER015W, strain faa2, active compounds read low 1.03 | locus YER016W, strain bim1, active compounds read low 1.02 | locus YER110C, active compounds read low 1.02 | locus YER111C, strain swi4, active compounds read low 1.03 | locus YER155C, strain BEM2 (second series), active compounds read low 1.04 | locus YER155C, strain BEM2, active compounds read low 1 | locus YER167W, strain BCK2, active compounds read low 1 | locus YFR010W, strain ubp6, active compounds read low 1.04 | locus YGL078C, strain dbp3, active compounds read low 1.02 | locus YGL086W, strain mad1, active compounds read low 1 | locus YGL167C, strain pmr1, active compounds read low 1.02 | locus YGL173C, strain kem1, active compounds read low 1.04 | locus YGL227W, strain vid30, active compounds read low 1.03 | locus YGL240W, strain doc1, active compounds read low 1.02 | locus YGL248W, strain PDE1, active compounds read low 0.999 | locus YGL253W, strain hxk2, active compounds read low 1.03 | locus YGR078C, strain PAC10, active compounds read low 0.999 | locus YGR135W, strain pre9, active compounds read low 1.02 | locus YGR252W, strain gcn5, active compounds read low 1.02 | locus YHR013C, strain ard1, active compounds read low 1 | locus YHR027C, strain rpn1, active compounds read low 1.02 | locus YHR030C, strain SLT2, active compounds read low 0.986 | locus YHR079C, strain IRE1 (second series), active compounds read low 1.02 | locus YHR079C, strain IRE1, active compounds read low 0.977 | locus YHR094C, strain hxt1, active compounds read low 1.02 | locus YHR129C, strain ARP1, active compounds read low 1.01 | locus YHR142W, strain chs7, active compounds read low 1.01 | locus YHR200W, strain rpn10, active compounds read low 1 | locus YIL066C, strain RNR3, active compounds read low 1.01 | locus YIL073C, strain SPO22, active compounds read low 1.07 | locus YIL125W, strain kgd1, active compounds read low 1.01 | locus YIR030C, strain dcg1, active compounds read low 1.02 | locus YJL092W, strain hpr5, active compounds read low 1.03 | locus YJL095W, strain BCK1 (second series), active compounds read low 1.02 | locus YJL095W, strain BCK1, active compounds read low 1 and 0.979 | locus YJL115W, strain asf1, active compounds read low 1.02 | locus YJL129C, strain trk1, active compounds read low 1.02 | locus YJL134W, strain LCB3, active compounds read low 1.01 | locus YJL154C, strain vps35, active compounds read low 1.02 | locus YJL164C, strain tpk1, active compounds read low 1 | locus YJL166W, strain qcr8, active compounds read low 1.03 | locus YJL168C, strain set2, active compounds read low 1.02 | locus YJL187C, strain SWE1 (second series), active compounds read low 1 | locus YJR043C, strain POL32, active compounds read low 0.991
